HCMV antiviral: inhibitors of human cytomegalovirus | HFF cells, HCMV-luciferase reporter, 72 h; hits give low values | 410,000 tested, 4.5% active | activity change, negative = inhibition, % at 57.5 µM | AID 1259415; in the data active means activity change below about -60%; inconclusive means no clear call, values can overlap the other calls; inactive means above about -39%
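HFF cells seeded 16 h at 37C, treated with compounds, infected with luciferase-reporter HCMV at MOI 1 PFU/cell; luciferase read at 72 h post infection, normalized to buffer-only and Salinomycin controls.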
Pf growth 48h: inhibits P. falciparum growth in the first generation, 48 h; 310,000 tested, 5.9% active; AID 504832; P. falciparum luciferase growth in erythrocytes, 48 h; Potency, µM (titrated, usually from 28.7 µM), for inactives: at the top dose activity change, negative = inhibition, actives largely listed as inhibitors; further: potency means the concentration at half of the fitted maximal effect
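Luciferase-expressing parasites in RBCs, 2% Hct / 0.1% parasitemia final; RPMI 1640 + 0.5% Albumax; 37 C, 5% CO2, one generation; luminescence read-out, lower signal = inhibition.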
Pf growth 96h: P. falciparum growth inhibition at 96 hours | 320,000 tested, 6.9% active | P. falciparum luciferase reporter growth, 96 h | Potency, µM (top dose mostly 28.7 µM), inactives show top-dose activity change, negative = inhibition, hits mostly inhibitors; further: potency means the concentration at half of the fitted maximal effect
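Readout is luminescence from an integrated firefly luciferase in P. falciparum. Red cells, 2% hematocrit and 0.05% parasitemia final, were cultured with compound through two parasite generations (96 hours) at 37 C, 5% CO2.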
HCV inh: blocks hepatitis C virus. Huh7.5.1 HCVcc-Cre infection, luciferase reporter, 44 h. Potency, µM (top dose mostly 41.8 µM), without a hit: top-dose activity change, negative = inhibition, most hits filed as inhibitors. 340,000 tested, 3.4% active; further: potency means the concentration at half of the fitted maximal effect
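Seed cells (1,000/well) for 4 h; treat with compound and infect with HCVcc-Cre, moi about 0.5. Incubate 44 h, then detect luciferase activity.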
* hit, by the source's call; ? = inconclusive; nt = no result given. A selection: hits, their analogues and other compounds. The true share with any hit is near 13%. Unless noted, the call rests on the fitted dose curve; in most records, active means well fitted inhibition curve with a large enough effect; inconclusive means small, poorly fitted or top-dose-only effect, or another doubt; inactive means no such curve, though single readings can be large or run the other way. On the % scale 0 is the no-effect control and ±100 the full control effect.

SMILES	HCMV antiviral	Pf growth 48h	Pf growth 96h	HCV inh
Nc1c2c(nc3ccccc13)N(C1CCCCC1)CC2	-19.8	13.1µM*	1.9%	0.316µM*
Cc1ccc2onc(CC(=O)Nc3cc(F)ccc3F)c2c1	35.9	nt	nt	nt
CCOC(=O)C1=CCC(c2ccccc2C)N(S(=O)(=O)c2ccc(C)cc2)C1 (stereo not drawn)	-24.1	nt	nt	nt
COc1ccccc1CCNC(=O)C(=O)NCC(c1ccco1)S(=O)(=O)c1ccccc1 (stereo not drawn)	-32.1	nt	nt	nt
Cc1ccc(C(=O)Nc2nc(-c3ccc([N+](=O)[O-])cc3)cs2)o1	?	9.0%	?	5.7%
CC(NC(=S)NCc1ccc(F)cc1)C12CC3CC(CC(C3)C1)C2 (stereo not drawn)	-84.6*	?	?	-24.7%
O=S(=O)(c1ccc(F)cc1)N1CCN(c2ccc(F)cc2)CC1	-8.9	0.9%	?	6.9%
CCOc1ccc(CNC(=O)C(C)n2nc(C)c3c(C)n(-c4ccccc4)nc3c2=O)cc1 (stereo not drawn)	?	?	-5.7%	-29.4%
COc1ccc2c(Sc3ccccc3)c(C(=O)NCCN(C)C)[nH]c2c1	-27.3	nt	nt	nt
Cc1ccc(-n2c(=O)c3ccc(C(=O)NCc4ccco4)cc3n(Cc3ccccc3Cl)c2=O)cc1	5.4	nt	nt	nt
Cc1oc2ccc(O)c(CN3CCOCC3)c2c1C(C)O (stereo not drawn)	-8.3	17.0%	-7.7%	-4.6%
O=C(NCCOc1ccccc1F)C1CCC(=O)N(CCc2cccc(F)c2)C1 (stereo not drawn)	?	?	14.7µM*	-4.3%
Cc1cc(N2CCN(C)CC2)nc2ccc(NC(=S)NCCN3CCc4ccccc4C3)cc12	?	9.28µM*	?	11.2µM*
O=c1[nH]c2ccccc2n1CCCN1CCC(n2c(=O)[nH]c3cc(Cl)ccc32)CC1	-78.5*	10.7µM*	4.78µM*	?
Cc1cc(NC(=O)Cn2nnc3sc4c(c3c2=O)CCCC4)no1	10.1	0.9%	23.1%	nt
CCCNC(=O)c1cc2n(n1)CCCN(Cc1ccc(F)cc1)C2=O	5.6	nt	nt	nt
COc1ccccc1CNC(=O)CN1C(=O)COc2ccc(S(=O)(=O)N3CCC(C)CC3)cc21	-3.0	nt	nt	nt
O=C1C=CC(=NN=C(c2ccccc2)c2ccccc2)C=C1	-80.2*	nt	nt	nt
N/C(Cc1ccccc1)=N\OC(=O)c1cccc2ccccc12	27.9	3.29µM*	4.65µM*	?
COc1ccc(NS(=O)(=O)c2ccc3nc(COc4cccc5ccccc45)[nH]c3c2)cc1	-79.2*	?	?	?
CN1OC(C)(CC(=O)Nc2ccccc2)N=C1c1ccc(Br)cc1 (stereo not drawn)	-11.5	nt	nt	nt
CCn1cnc2c1c(=O)n(CC(=O)Nc1cc(C)on1)c(=O)n2Cc1ccccc1	25.3	?	?	-23.9%
C=C(C)COc1ccc(-c2ncnc(C(F)(F)F)c2-c2ccc(OC)cc2)c(O)c1	3.8	1.65µM*	0.928µM*	?
Cc1cccn2c(=O)c3cc(C#N)c(=NC(=O)c4ccncc4)n(CCCOC(C)C)c3nc12	?	4.15µM*	6.57µM*	2.5%
CC(=O)c1cccc(NC(=O)CCCCCn2nnc3ccccc3c2=O)c1	14.0	6.57µM*	3.29µM*	-13.3%
SMILES	HCMV antiviral	Pf growth 48h	Pf growth 96h	HCV inh
CN(c1cccc(NS(=O)(=O)c2ccccc2)c1)S(C)(=O)=O	2.3	46.8%	25.9%	-3.6%
CCSC1=C(C#N)C(c2ccc(Cl)cc2)C2=C(CCCC2=O)N1 (stereo not drawn)	-9.9	?	191.5%	25.1µM*
COC(=O)[C@@]1(Cc2ccc(F)cc2)[C@H]2c3cc(C(=O)N4CCCC4)n(Cc4ccccc4)c3C[C@H]2CN1C(=O)c1ccccc1	-25.9	nt	nt	nt
CCOc1ccc2nc(NC(=O)CS(=O)(=O)c3ccc(C)cc3)sc2c1	31.4	nt	11.7%	-21.8%
CCc1cc(-c2[nH]ncc2-c2ccc3c(c2)OCO3)c(O)cc1O	-98.6*	?	?	?
Cc1cc2oc(=O)cc(CN3CCCCC3)c2cc1C	14.3	17.3%	3.8%	6.1%
Cc1c(C(=O)Nc2cc(S(=O)(=O)N3CCOCC3)ccc2N2CCOCC2)oc2ccccc12	-35.8	10.4µM*	?	-13.6%
Cc1ccc2[nH]c(CN3CCC(CO)(CC4CCCCO4)CC3)c(C)c2c1 (stereo not drawn)	-69.9*	9.28µM*	?	-15.2%
CNC(=O)C1(C)Cc2c(-c3ccc4c(c3)OCO4)ccnc2O1 (stereo not drawn)	2.0	nt	nt	nt
CCC(C)c1ccc(S(=O)(=O)N2CCN(C(=O)COc3ccc4c(C)cc(=O)oc4c3)CC2)cc1 (stereo not drawn)	-28.7	nt	?	?
CC(C(=O)OCC(=O)c1ccc(Br)cc1)N1C(=O)C2C3CCC(C3)C2C1=O (stereo not drawn)	-24.9	23.7%	11.7µM*	5.8%
CCc1cccc(CC)c1NC(=O)/C(C#N)=C/c1ccccc1C(F)(F)F	-103.1*	-25.1%	?	11.2µM*
CCOc1cnc(-c2ccc(Cl)cc2)o1	-10.2	58.1%	46.2%	4.1%
CCc1ccc(OCc2nc(-c3ccccn3)no2)c(Br)c1	23.8	88.8%	4.1%	?
CN(CCC1CCOCC1)C(=O)C1CCC(=O)N(CCc2cccc(F)c2)C1 (stereo not drawn)	14.3	-6.5%	14.7µM*	-9.7%
Cc1ccc(CNC(=O)c2ccc(N3CCC4(CC3)CC(c3ccccc3)=NO4)c(N)c2)cc1	-29.2	-12.7%	33.1%	?
CC(C(=O)NC1CCCC1)N(Cc1ccco1)C(=O)c1snc(C(=O)NC2CCCC2)c1N (stereo not drawn)	-13.1	13.1µM*	nt	-18.2%
COc1cccc(C2C(C(=O)Nc3ccc(C)cc3C)=C(C)Nc3ncnn32)c1OC (stereo not drawn)	13.6	11.7µM*	-11.4%	5.7%
CCc1ccccc1Nc1nc(-c2cccnc2)cs1	?	11.7µM*	9.28µM*	?
COc1cccc(C(c2sc3nc(-c4ccco4)nn3c2O)N2CCC(C)CC2)c1 (stereo not drawn)	-4.0	nt	nt	nt
Nn1c(SCC(=O)Nc2cc(C(F)(F)F)ccc2Cl)nncc1=O	-37.3	11.7µM*	?	-27.0%
